Compound activity as filed in PubChem BioAssay.
D1 agonist = activates the human D1 dopamine receptor | HEK293 T-REx D1 cells, calcium flux, agonist mode | actives 1% (n = 360,000) | AID 504660 | P21728 | activation, % at 2 µM; in the data active = activation above about 30%; note: 0% is about no effect
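Inducible HEK293 T-REx D1 cells, force-coupled to calcium signalling, were plated at 4000 cells/well with tetracycline and held overnight at 30 C. After no-wash calcium dye loading, compound-evoked calcium rise over 180 s flagged agonists.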
D1 potentiator = potentiators of human D1 dopamine receptor; AID 504651; potentiation, % at 10 µM; actives 0.036% (n = 360,000); P21728; HEK293 TREx D1 cells, calcium flux, dopamine EC20 potentiation; in the data active = potentiation above about 30%; note: 0% is about no effect
DRD3 agonist = activates the human D3 dopamine receptor; D3R DiscoveRx beta-arrestin cells, luminescence, 90 min; max activation, %; P35462; actives 0.58% (n = 410,000); in the data active = max activation above about 30%; note: 0% is about no effect
Target sequence (P35462 whole entry, looked up): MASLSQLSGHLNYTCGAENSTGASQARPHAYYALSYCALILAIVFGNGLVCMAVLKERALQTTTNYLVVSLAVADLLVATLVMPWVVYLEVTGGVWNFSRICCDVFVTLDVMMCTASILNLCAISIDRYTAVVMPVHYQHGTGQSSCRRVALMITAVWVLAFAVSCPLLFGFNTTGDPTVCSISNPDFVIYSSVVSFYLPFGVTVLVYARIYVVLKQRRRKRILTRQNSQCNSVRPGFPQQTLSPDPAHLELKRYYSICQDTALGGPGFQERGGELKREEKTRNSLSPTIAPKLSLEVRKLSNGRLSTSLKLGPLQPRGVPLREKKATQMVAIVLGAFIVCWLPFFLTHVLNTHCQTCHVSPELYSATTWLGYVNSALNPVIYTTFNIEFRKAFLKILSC
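Cells at 1500/well, incubated overnight, then treated with pinned compounds (dopamine as control) for 90 min at 37 degrees C. DiscoveRx reagent added for 30 - 60 minutes at room temperature; luminescence read.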
D3 antag = blocks the human D3 dopamine receptor; D3R cells, DiscoveRx beta-arrestin luminescence, antagonist mode; hits give low values; P35462; max response, negative = inhibition, %; actives 2.5% (n = 360,000); AID 652054; in the data active = max response below about -50%; inconclusive = no clear call, values can overlap the other calls; note: % is set by controls: 0 for no effect and ±100 for the full control effect
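Cells plated overnight at 1500 cells/well, then exposed to library compounds with dopamine controls for 90 minutes at 37 degrees C. DiscoveRx reagent added for 30–60 minutes at room temperature; luminescence read, quantitative HTS format.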
D1 antag = human D1 dopamine receptor antagonism; AID 504652; actives 3.2% (n = 360,000); P21728; HEK293 TREx D1 cells, calcium flux, dopamine EC80; hits give low values; activity change, negative = inhibition, % at 10 µM; in the data active = activity change below about -30%; note: % is set by controls: 0 for no effect and ±100 for the full control effect
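HEK293 T-REx cells expressing inducible, force-coupled D1 receptor; no-wash Ca dye, 30–90 min RT. Cmpd → 180 s read at 1 Hz → EC80 DA → 180 s read.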
* = called active by the depositor; ? = inconclusive; / = no result shown; ! = a repeat was not active. This is a sample that favours compounds with a hit; in the whole collection about 6% have one here.

SMILES | D1 agonist | D1 potentiator | DRD3 agonist | D3 antag | D1 antag
COc1cc(NS(=O)(=O)c2cccc3nsnc23)c(C(=O)O)cc1OC | 3 | -8 | -4 | -83* | 1
COC(=O)NNC(=O)c1ccccc1OC | 1 | -5 | 2 | -9 | -7
CC(=O)Nc1ccc(S(=O)(=O)N2CCC(c3nnc(-c4ccc(C)cc4)o3)CC2)cc1 | 2 | -13 | 1 | 4 | -33*
COc1ccccc1-c1nnc(NC(C)=O)s1 | 1 | 12 | -5 | -88* | 0
CCn1c(SCC(=O)N2CCc3ccccc32)nnc1-c1c[nH]c2ccccc12 | 2 | 7 | -3 | 18 | 0
CC(C)(C)C(=O)NCC(c1ccc2c(c1)OCO2)N1CCOCC1 (centres undefined) | 2 | -2 | -23 | / | -16
Cc1cccc(NC(=O)CSc2nc3n[nH]c(C)c3c(=N)n2-c2cccc(Cl)c2)c1 | 1 | -7 | 5 | / | -35*
C[C@@H](C[C@@H](O)[C@H](O)C(C)(C)O)[C@@H]1CC[C@]2(C)C3=CC[C@H]4C(C)(C)C(=O)CC[C@]4(C)[C@H]3CC[C@@]12C | 0 | 7 | 45* | 120 | 13
CSc1ccccc1C(=O)Nc1ccc(S(=O)(=O)NC2=NCCCCC2)cc1 | 0 | -3 | -3 | -13 | 23
COC(=O)CC(NS(=O)(=O)c1cccs1)c1ccccc1Cl (centres undefined) | 7 | -8 | -11 | -28 | -10
Cc1cc(NC(=O)c2ccc3c(c2)OCCO3)ccc1NC(=O)c1cc2ccccc2o1 | 3 | 6 | 10 | 49 | 4
O=C(NCCc1ccccc1)c1ccc(Cl)c([N+](=O)[O-])c1 | 2 | -2 | -16 | -8 | -36*
O=c1c(S(=O)(=O)c2ccccc2)cn(Cc2ccccc2)c2cc(N3CCOCC3)c(F)cc12 | 0 | 0 | 5 | / | 5
CCOc1ccc(NS(=O)(=O)c2ccc(C(=O)NCC(c3ccco3)N3CCCCC3)cc2)cc1 (centres undefined) | / | / | -3 | 2 | /
CCOC(=O)c1c(NC(=O)CSc2cn(CCNC(=O)c3ccc(OC)c(OC)c3)c3ccccc23)sc2c1CCC2 | 1 | -5 | -5 | / | 7
O=C(NCC1CCCCC1)c1cc(Br)ccc1Cl | -1 | 1 | -12 | 6 | -32*
Cc1oc2cc3oc(=O)c(CCC(=O)N[C@H](C(=O)O)C(C)C)c(C)c3cc2c1C | 2 | 2 | -1 | -16 | -1
O=C(Nc1cc(Cl)cc(Cl)c1)N1CCCN(Cc2ccccc2)CC1 | 5 | -6 | -32 | -80* | 4
COc1cccc(/C=C/C(=O)OCC(=O)NCC2CCCO2)c1OC (centres undefined) | 5 | 5 | 3 | 10 | -34*
Cc1ccc(OCc2nn3c(-c4n[nH]c5c4CCC5)nnc3s2)cc1 | 1 | -6 | / | / | 7
COC(=O)c1ccccc1NC(=O)Cn1nc(C)c2nn(-c3ccc(Cl)cc3)c(C)c2c1=O | 0 | -2 | 9 | / | -22
CCn1ccc2cc(S(=O)(=O)N3CCCN(C(=O)Nc4ccccc4F)CC3)ccc21 | 0 | 2 | 4 | / | -7
Cc1cc(OCC(O)CN2CCc3ccccc3C2)cc(C(C)C)c1 (centres undefined) | 30 | 8 | 0 | -68* | 3
COc1ccc(CC(=O)Nc2ccc(-c3nc4ccccc4s3)c(C)c2)cc1OC | 10 | -3 | 2 | / | -18
CCOC(=O)c1c(C)sc2c1N(C(=O)CCl)c1cc(Cl)ccc1S2 | 0 | -5 | -1 | -60* | -17
SMILES | D1 agonist | D1 potentiator | DRD3 agonist | D3 antag | D1 antag
COc1ccc(C)cc1NC(=O)CCn1nc(C)cc1C | 3 | -5 | 8 | / | -4
O=C(c1ccco1)c1nc2c(n1O)CCCCC2 | 0 | 2 | 13 | 25 | -17
Cc1ccc2nsnc2c1NS(=O)(=O)c1c(C)ccc2nsnc12 | 0 | 2 | 1 | -4 | 0
COc1ccc(OC)c(CCNC(=O)c2nc(-c3ccc(Cl)cc3)n3c2CCCCC3)c1 | 3 | 1 | 7 | / | 5
COCCNC(=O)C1CC2Cn3c(nc4cc(C)c(C)cc43)C2N1C (centres undefined) | 1 | -9 | -8 | -21 | -78*
COc1ccc(C)c2sc(N(CCCN(C)C)C(=O)c3ccc4c(c3)OCCO4)nc12 | 66* | -13 | -22 | -8 | -21
COc1ccc(OC)c(CC2C(=O)Nc3ccc(Br)cc32)c1 (centres undefined) | 4 | 0 | -8 | / | -3
CCOC(=O)N1CCC(NC(=O)c2ccc(N3CCC4(CC3)OCCO4)c([N+](=O)[O-])c2)CC1 | 3 | -7 | 5 | 0 | 8
CC(=O)c1cc(-c2ccccc2)n(CCC(=O)Nc2ccc(C(C)C)cc2)c1C | 63* | -8 | 6 | / | -20
O=C(NCCCN1CCN(c2cccc(Cl)c2)CC1)C1CCC(=O)N1Cc1ccccc1Cl (centres undefined) | 11 | -10 | -4 | ? | -38*
Cc1cccc(N2CCN(CCNC(=O)c3cc4c(s3)CS(=O)(=O)C4)CC2)c1C | 5 | -2 | 86* | 6 | -1
Cc1cccc(Oc2ccc(NC(=O)CCC(=O)OCC(=O)c3ccc(Br)cc3)cc2)c1C | 5 | -2 | 0 | / | -13
Cc1[nH]n(-c2ccccc2)c(=O)c1/C=N/n1c(C)nc2ccccc2c1=O | 2 | 1 | 4 | -52* | 16
CCOC(=O)c1sc(NC(=O)Nc2ccccc2)cc1C | 21 | -5 | -3 | -5 | -42*
COc1ccccc1NC(=O)C1=C(C)Nc2nc(SCc3ccccc3)nn2C1c1cccnc1 (centres undefined) | -3 | 0 | -7 | / | 4
COc1ccc(N2CC(C(=O)Nc3c4c(nn3-c3ccccc3)CS(=O)(=O)C4)CC2=O)cc1 (centres undefined) | 1 | -7 | -4 | -9 | -52*
CCc1ccccc1Nc1nn2c(=O)c3ccc(C(=O)NC4CCC(C)CC4)cc3nc2s1 (centres undefined) | 5 | -2 | -2 | / | -1
Cc1cc2n(n1)CCCN2C(=O)Nc1ccc(C)c(Cl)c1 | 4 | -4 | 5 | / | -4
c1ccc(-c2nnc(SCCC3OCCCO3)o2)cc1 | / | / | 103* | 13 | /
Cc1c(C(=O)Nc2ccncc2)oc2ccccc12 | 6 | -2 | 52* | 22 | 7
Cc1ccc(NC(=O)C[n+]2ccccc2)cc1[N+](=O)[O-] | / | / | -10 | -59* | /
CCCC(=O)N1CC(=O)Nc2ccc(Br)cc2C1c1ccc(F)cc1 (centres undefined) | 4 | 2 | -5 | 3 | 11
Cc1ccc(NC(=O)CN2CCOCC2)cc1C | 8 | -2 | 0 | 20 | -40*
COc1ccccc1-c1nc(-c2ccc(C)nc2OC)no1 | 6 | -2 | 1 | -5 | -32*
